# PubChem BioAssay (EPA / NIEHS)
# Records with an inconclusive call do not appear. Active and inactive are the calls of the source. How the source made its calls, unless noted: active means hit-call score of the fitted dose curve at least 0.9, where 1 is the maximum; inactive means score below 0.9.
# Tests used:
# [1] = target: human Thyroid Receptor alpha (THRa1), THRA (gene 7067) (UniProt P10827); assay: ATG_THRa1_TRANS: Attagene TRANS-FACTORIAL HepG2 Assay for human Thyroid Receptor alpha (THRa1) (AID 2283014; active means hit-call score of the fitted dose curve at least 0.9, where 1 is the maximum)
# In short: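 Transient HepG2 transfection, NR-Gal4 chimera driving GAL4-UAS reporters; 24 h compound exposure; total RNA, oligo(dT) RT, PCR, fluorescent primer extension, capillary electrophoresis. Upward direction vs DMSO control.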
# [2] = read-out: E-selectin (Homo sapiens) (UniProt P16581); assay: BSK_3C_Eselectin: BioMAP Diversity Plus: 3C Assay for Eselectin Biomarker Activity (AID 2283015); settings: primary human endothelial cells (HUVEC); actives raise or lower the signal;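 on outcome: cell surface E-selectin protein quantified by ELISA 24 h after dosing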
# In short: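 HUVEC, 3C stimulation; compound exposure 24 h; E-selectin by ELISA; gain- or loss-of-signal fitted bidirectionally vs DMSO baseline.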
# [3] = read-out: Interleukin-1 alpha (IL1a), IL1A (gene 3552); assay: BSK_BE3C_IL1a: BioMAP Diversity Plus: BE3C Assay for Interleukin-1 alpha (IL1a) Biomarker Activity (AID 2283016); settings: primary human bronchial epithelial cells; actives raise or lower the signal
# In short: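 Cultures of primary human bronchial epithelial cells receive test chemical. After 24 h, IL-1a is quantified by ELISA, while parallel wells are fixed in TCA and SRB-stained for total protein. Changes in either direction are fitted relative to DMSO.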
# [4] = read-out: Monocyte Chemoattractant Protein-1 (MCP1), CCL2 (gene 6347); assay: BSK_3C_MCP1: BioMAP Diversity Plus: 3C Assay for Monocyte Chemoattractant Protein-1 (MCP1) Biomarker Activity (AID 2283017); settings: primary human endothelial cells (HUVEC); actives raise or lower the signal
# In short: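 HUVEC, 3C system; 24 h chemical exposure; MCP-1 by ELISA; bidirectional curve fit vs DMSO baseline.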
# [5] = read-out: Human Leukocyte Antigen - DR isotype (HLADR), HLA-DRA (gene 3122); assay: BSK_3C_HLADR: BioMAP Diversity Plus: 3C Assay for Human Leukocyte Antigen - DR isotype (HLADR) Biomarker Activity (AID 2283019); settings: primary human endothelial cells (HUVEC); actives raise or lower the signal;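 on outcome: ELISA of cell-surface HLA-DR on HUVEC 24 h after dosing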
# In short: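 HUVEC, 3C stimulation, 24 h post-dose; HLA-DR by ELISA; bidirectional curve fit vs DMSO baseline; gain or loss of signal scored.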
# [6] = read-out: Interleukin-8 (IL8), CXCL8 (gene 3576); assay: BSK_3C_IL8: BioMAP Diversity Plus: 3C Assay for Interleukin-8 (IL8) Biomarker Activity (AID 2283020); settings: primary human endothelial cells (HUVEC); actives raise or lower the signal
# In short: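 Human vascular endothelial cells (umbilical vein) in the 3C system; IL-8 level detected by ELISA at 24 h post-dose, with DMSO as baseline.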
# [7] = read-out: Monokine induced gamma interferon (MIG), CXCL9 (gene 4283); assay: BSK_3C_MIG: BioMAP Diversity Plus: 3C Assay for Monokine induced gamma interferon (MIG) Biomarker Activity (AID 2283021); settings: primary human endothelial cells (HUVEC); actives raise or lower the signal;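 on AC50: MIG protein level measured by immunoassay in the treated endothelial cultures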
# In short: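 After 24 h of treatment, human umbilical vein endothelial cultures (3C system) had their MIG biomarker level determined by ELISA, with DMSO serving as negative control.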
# [8] = read-out: Monocyte Chemoattractant Protein-1 (MCP1), CCL2 (gene 6347); assay: BSK_4H_MCP1: BioMAP Diversity Plus: 4H Assay for Monocyte Chemoattractant Protein-1 (MCP1) Biomarker Activity (AID 2283018); settings: primary human endothelial cells (HUVEC); actives raise or lower the signal
# In short: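 Readout: MCP-1 ELISA on compound-treated HUVEC, sampled 24 h post-dosing. Baseline and negative control DMSO; bidirectional fit. Overt toxicity checked alongside by sulforhodamine B protein staining at time of biomarker measurement.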
# [9] = target: human Vitamin D Receptor (VDR), VDR (gene 7421) (UniProt P11473); assay: ATG_VDR_TRANS: Attagene TRANS-FACTORIAL HepG2 Assay for human Vitamin D Receptor (VDR) (AID 2283022; active means hit-call score of the fitted dose curve at least 0.9, where 1 is the maximum)
# In short: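 RT-PCR/capillary electrophoresis read-out of reporter mRNA induction in transiently transfected HepG2; 24 h dosing; chimeric NR-Gal4 (TRANS format); gain-of-signal fit against DMSO baseline.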
# [10] = target: human Retinoid X Receptor beta (RXRb), RXRB (gene 6257) (UniProt P28702); assay: ATG_RXRb_TRANS: Attagene TRANS-FACTORIAL HepG2 Assay for human Retinoid X Receptor beta (RXRb) (AID 2283013; active means hit-call score of the fitted dose curve at least 0.9, where 1 is the maximum)
# In short: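 Multiplexed TRANS reporter assay in HepG2; 24 h dosing; reporter mRNA by RT-PCR/CE fluorescence; gain-of-signal relative to DMSO.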
# human Vitamin D Receptor (VDR), VDR (gene 7421), sequence (P11473 whole entry, looked up, the tested form may be a part): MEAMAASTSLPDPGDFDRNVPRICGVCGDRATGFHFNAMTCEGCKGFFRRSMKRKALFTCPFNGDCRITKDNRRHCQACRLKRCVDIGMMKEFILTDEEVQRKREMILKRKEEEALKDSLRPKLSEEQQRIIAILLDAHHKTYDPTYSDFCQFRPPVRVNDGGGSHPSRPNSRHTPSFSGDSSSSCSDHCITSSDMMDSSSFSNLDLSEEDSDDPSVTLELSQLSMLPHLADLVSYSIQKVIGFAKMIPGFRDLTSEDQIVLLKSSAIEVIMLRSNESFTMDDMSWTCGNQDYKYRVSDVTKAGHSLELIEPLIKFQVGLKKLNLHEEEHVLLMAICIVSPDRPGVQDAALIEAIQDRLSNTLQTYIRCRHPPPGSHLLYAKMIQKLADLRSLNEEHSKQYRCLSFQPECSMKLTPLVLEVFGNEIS
# human Retinoid X Receptor beta (RXRb), RXRB (gene 6257), sequence (P28702 whole entry, looked up): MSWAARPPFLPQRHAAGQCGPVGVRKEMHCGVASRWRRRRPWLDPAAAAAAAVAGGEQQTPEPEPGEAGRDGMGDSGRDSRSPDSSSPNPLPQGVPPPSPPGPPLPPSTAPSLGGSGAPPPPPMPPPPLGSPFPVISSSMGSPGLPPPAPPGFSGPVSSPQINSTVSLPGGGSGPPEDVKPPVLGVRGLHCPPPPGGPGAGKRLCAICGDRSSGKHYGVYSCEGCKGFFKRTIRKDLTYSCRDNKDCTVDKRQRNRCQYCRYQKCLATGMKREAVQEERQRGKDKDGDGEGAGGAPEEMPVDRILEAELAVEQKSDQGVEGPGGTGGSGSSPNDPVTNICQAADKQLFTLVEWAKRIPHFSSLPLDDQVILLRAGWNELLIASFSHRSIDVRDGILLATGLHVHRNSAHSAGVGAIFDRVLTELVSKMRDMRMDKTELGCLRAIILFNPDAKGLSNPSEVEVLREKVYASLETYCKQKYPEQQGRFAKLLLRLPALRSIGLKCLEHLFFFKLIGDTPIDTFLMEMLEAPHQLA
# human Thyroid Receptor alpha (THRa1), THRA (gene 7067), sequence (P10827 whole entry, looked up, the tested form may be a part): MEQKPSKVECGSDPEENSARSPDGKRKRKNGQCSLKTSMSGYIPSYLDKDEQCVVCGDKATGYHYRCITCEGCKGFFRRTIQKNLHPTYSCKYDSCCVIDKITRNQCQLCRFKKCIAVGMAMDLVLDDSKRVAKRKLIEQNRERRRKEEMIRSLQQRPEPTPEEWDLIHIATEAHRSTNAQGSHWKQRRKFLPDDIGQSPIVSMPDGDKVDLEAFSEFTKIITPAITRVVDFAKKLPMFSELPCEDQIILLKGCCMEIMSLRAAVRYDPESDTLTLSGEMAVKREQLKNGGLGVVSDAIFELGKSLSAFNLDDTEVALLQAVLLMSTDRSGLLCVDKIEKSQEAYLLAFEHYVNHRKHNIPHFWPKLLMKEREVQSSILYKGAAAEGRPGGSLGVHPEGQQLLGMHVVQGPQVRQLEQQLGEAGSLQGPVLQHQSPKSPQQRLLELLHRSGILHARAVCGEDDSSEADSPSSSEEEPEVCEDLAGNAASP
# E-selectin (Homo sapiens), sequence (P16581 whole entry, looked up): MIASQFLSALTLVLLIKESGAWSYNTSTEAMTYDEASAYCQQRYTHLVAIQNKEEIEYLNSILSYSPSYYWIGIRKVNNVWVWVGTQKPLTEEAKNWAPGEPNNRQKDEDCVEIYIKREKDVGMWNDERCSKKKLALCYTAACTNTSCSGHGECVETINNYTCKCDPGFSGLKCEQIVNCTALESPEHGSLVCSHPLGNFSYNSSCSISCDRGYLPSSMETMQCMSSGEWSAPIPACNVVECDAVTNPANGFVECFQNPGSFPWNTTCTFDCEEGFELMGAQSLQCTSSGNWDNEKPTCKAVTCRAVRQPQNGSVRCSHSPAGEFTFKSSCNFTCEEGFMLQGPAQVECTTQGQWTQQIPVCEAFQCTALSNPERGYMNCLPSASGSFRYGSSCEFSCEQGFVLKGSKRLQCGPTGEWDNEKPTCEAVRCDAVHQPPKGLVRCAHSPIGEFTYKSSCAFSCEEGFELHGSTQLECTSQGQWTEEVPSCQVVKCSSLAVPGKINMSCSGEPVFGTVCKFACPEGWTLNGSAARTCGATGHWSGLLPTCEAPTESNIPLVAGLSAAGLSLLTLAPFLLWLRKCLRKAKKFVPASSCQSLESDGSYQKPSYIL
smiles,measurement,setting,value
O=C1c2ccccc2C(=O)N1CCc1noc(-c2ccc(CN3CCCCCC3)s2)n1,outcome,[1],inactive
same,outcome,[2],inactive
same,outcome,[3],inactive
same,outcome,[4],inactive
same,AC50,[5],26.7 µM (active)
same,outcome,[6],inactive
same,outcome,[7],inactive
OCCO,outcome,[1],inactive
same,outcome,[2],inactive
same,outcome,[3],inactive
same,outcome,[4],inactive
same,outcome,[8],inactive
same,outcome,[5],inactive
same,outcome,[6],inactive
same,outcome,[7],inactive
same,outcome,[9],inactive
CCCCCCCCOC(=O)c1cc(O)c(O)c(O)c1,outcome,[1],inactive
same,AC50,[2],38.8 µM (active)
same,AC50,[3],33.4 µM (active)
same,AC50,[4],31.8 µM (active)
same,AC50,[8],8.64 µM (active)
same,AC50,[5],15.3 µM (active)
same,AC50,[6],30.8 µM (active)
same,AC50,[7],39.3 µM (active)
same,AC50,[9],55 µM (active)
O=C(OCCCCCCOC(=O)c1ccccc1)c1ccccc1,outcome,[10],inactive
same,outcome,[1],inactive
same,outcome,[2],inactive
same,outcome,[3],inactive
same,outcome,[4],inactive
same,outcome,[8],inactive
same,outcome,[6],inactive
same,outcome,[9],inactive
Cc1ccc2oc(CN(Cc3ccccc3)C(=O)Nc3c(F)cc(F)cc3F)c(-c3ccc(Cl)cc3)c2c1,outcome,[10],inactive
same,outcome,[1],inactive
same,outcome,[2],inactive
same,outcome,[3],inactive
same,outcome,[4],inactive
same,outcome,[6],inactive
same,outcome,[9],inactive
Cc1c2ccccc2c(C)c2c1ccc1ccccc12,AC50,[10],15 µM (active)
same,outcome,[2],inactive
same,outcome,[3],inactive
same,AC50,[4],5.5 µM (active)
same,AC50,[8],13 µM (active)
same,AC50,[5],14.3 µM (active)
same,AC50,[6],35.9 µM (active)
same,outcome,[7],inactive
Cc1cc2c(cc1C(F)(F)F)N(C(=O)Nc1ccc(Oc3cccnc3C)nc1)CC2,outcome,[1],inactive
same,outcome,[2],inactive
same,outcome,[3],inactive
same,outcome,[4],inactive
same,AC50,[6],0.889 µM (active)
CCCCCCCCCCCC[N+](C)(C)C,outcome,[1],inactive
same,AC50,[2],1.98 µM (active)
same,AC50,[3],31.9 µM (active)
same,AC50,[4],20 µM (active)
same,AC50,[8],16.3 µM (active)
same,AC50,[6],12.7 µM (active)
same,AC50,[7],29.4 µM (active)
same,outcome,[9],inactive
CN(C)C(=O)C1(N2CCCCC2)CCN(CC[C@@]2(c3ccc(Cl)c(Cl)c3)CN(C(=O)c3ccccc3)CCO2)CC1,outcome,[1],inactive
same,AC50,[2],29.8 µM (active)
same,AC50,[3],29.2 µM (active)
same,AC50,[4],22.9 µM (active)
same,AC50,[8],18.9 µM (active)
same,AC50,[6],24.3 µM (active)
same,AC50,[7],34.7 µM (active)
same,outcome,[9],inactive
CC(O)CC(C)(C)O (stereo unspecified),outcome,[1],inactive
same,outcome,[2],inactive
same,outcome,[3],inactive
same,outcome,[4],inactive
same,outcome,[5],inactive
same,outcome,[6],inactive
same,outcome,[7],inactive
same,outcome,[9],inactive
O=C(O)c1ccccc1-n1cc(C(=O)O)c(=O)c2cc(Nc3c(F)cc(F)cc3Cl)c(Cl)cc21,outcome,[1],inactive
same,outcome,[2],inactive
same,outcome,[3],inactive
same,outcome,[4],inactive
same,outcome,[8],inactive
same,outcome,[5],inactive
same,outcome,[6],inactive
same,outcome,[7],inactive
COCC(C)OCC(C)OCC(C)O (stereo unspecified),outcome,[1],inactive
same,outcome,[2],inactive
same,outcome,[3],inactive
same,outcome,[4],inactive
same,outcome,[8],inactive
same,outcome,[5],inactive
same,outcome,[6],inactive
same,outcome,[7],inactive
Cc1occc1C(=O)Nc1ccc(C(=O)N2CCC(F)(F)/C(=C\C(=O)N3CCC(N4CCCCC4)CC3)c3ccccc32)cc1,AC50,[1],53.8 µM (active)
same,outcome,[2],inactive
same,outcome,[3],inactive
same,outcome,[4],inactive
same,outcome,[8],inactive
same,outcome,[5],inactive
same,outcome,[6],inactive
same,outcome,[9],inactive
C[C@]12CC[C@@H]3c4ccc(O)cc4CC[C@H]3[C@@H]1CC[C@H]2O,outcome,[10],inactive
same,outcome,[1],inactive
same,AC50,[2],8.58 µM (active)
same,outcome,[3],inactive
same,AC50,[4],14.3 µM (active)
same,AC50,[6],13 µM (active)
same,outcome,[9],inactive
NCc1cccc(C2CCN(C(=O)c3ccc(C#Cc4ccccc4F)o3)CC2)c1,outcome,[1],inactive
same,AC50,[2],35.6 µM (active)
same,AC50,[3],15 µM (active)
same,AC50,[4],20.8 µM (active)
same,AC50,[5],11.3 µM (active)
same,AC50,[6],23.1 µM (active)
same,outcome,[9],inactive
O=C=NCCCCCCN=C=O,outcome,[10],inactive
same,outcome,[2],inactive
same,outcome,[3],inactive
same,outcome,[4],inactive
same,outcome,[8],inactive
same,outcome,[5],inactive
same,outcome,[6],inactive
same,outcome,[7],inactive
COc1cc(C(=O)NC2CCN(C)CC2)ccc1Nc1ncc2c(n1)N(C1CCCC1)CC(F)(F)C(=O)N2C,outcome,[1],inactive
same,AC50,[2],17.2 µM (active)
same,AC50,[3],10.2 µM (active)
same,AC50,[4],12 µM (active)
same,AC50,[5],4.47 µM (active)
same,AC50,[6],7.74 µM (active)
same,AC50,[7],19.2 µM (active)
same,outcome,[9],inactive
